Only some compounds are listed: those with a hit (about 9.2% of all), similar ones and a draw of the others.
ELG1 genotox: qHTS screen for small molecules that induce genotoxicity in human embryonic kidney (HEK293T) cells expressing luciferase-tagged ELG1 | HEK293T ELG1-luciferase reporter, luminescence, 16 h | Potency, µM (highest dose often 46 µM), actives largely listed as activators | 330,000 tested, 1.3% active; also: nearly all actives have a fitted effect of over 60% in size
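ELG1-luciferase HEK293T cells, 2,000/well; compound pinned in; 16 hr, 37 °C, 5% CO2; ONE-Glo, 30 min RT; luminescence on CCD imager.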
Rab9 prom act: qHTS Assay for Rab9 Promoter Activators; AID 485297, 2010; Potency, µM (titrated, usually from 9.22 µM), usual class: activators; 320,000 tested, 2.8% active; Huh7 Rab9 promoter-luciferase reporter, luminescence, 24 h; also: nearly all actives have a fitted effect of over 60% in size
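Cells were plated at 1500 per well in reduced-serum medium with 10% FBS and left 2 h. Compound in DMSO was then added for 24 h at 37 °C. Reporter signal was read by luminescence after 10 min with luciferase detection reagent.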
NPC1 prom act: qHTS Assay for NPC1 Promoter Activators. Huh7 NPC1 promoter luciferase reporter, 24 h. Potency, µM (highest dose often 9.22 µM), actives largely listed as activators. 320,000 tested, 2.4% active; also: nearly all actives have a fitted effect of over 60% in size
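Readout is luciferase luminescence, reflecting NPC1 promoter activation in stably transfected Huh7 cells after 24 h compound exposure at 37 °C in reduced-serum medium with 10% FBS.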
ELG1 DNA repair: qHTS screen for small molecules that inhibit ELG1-dependent DNA repair in human embryonic kidney (HEK293T) cells expressing luciferase-tagged ELG1. HEK293T ELG1-luciferase reporter, luminescence, 16 h; DNA damage induced by 5-fluorouridine. Potency, µM (series often up to 46.1 µM), actives largely listed as inhibitors. 330,000 tested, 2.3% active; also: nearly all actives have a fitted effect of over 55% in size
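Luminescence from the luciferase reporter, measured 30 min after ONE-Glo reagent at room temperature, was the read-out. Beforehand, 2,000 cells per well were exposed for 16 hr at 37 °C to 5-fluorouridine together with compound or vehicle.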
SMN2 splice enh: qHTS Assay for Enhancers of SMN2 Splice Variant Expression | HEK293 SMN2-luciferase splicing reporter, luminescence, 30-36 h | Potency, µM (highest dose often 46.1 µM), hits mostly activators | 210,000 tested, 2.8% active; also: nearly all actives have a fitted effect of over 55% in size
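qHTS luciferase splicing reporter: luminescence rises when SMN2 exon 7 is included in transfected HEK293 cells. Compound exposure lasted 30-36 h at 37C, with 4.5 mM final sodium butyrate as control, followed by a ONE-Glo read.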
FLuc counter: qHTS profiling assay for firefly luciferase inhibitor/activator using purifed enzyme and Km concentrations of substrates (counterscreen for miR-21 project). Luciferin 4-monooxygenase (Photinus pyralis), P08659. purified FLuc, Km substrates, luminescence inhibition. Potency, µM (titrated, usually from 57.5 µM), hits mostly inhibitors. 360,000 tested, 6.9% active; also: nearly all actives have a fitted effect of over 55% in size
Target sequence (P08659 whole entry, looked up): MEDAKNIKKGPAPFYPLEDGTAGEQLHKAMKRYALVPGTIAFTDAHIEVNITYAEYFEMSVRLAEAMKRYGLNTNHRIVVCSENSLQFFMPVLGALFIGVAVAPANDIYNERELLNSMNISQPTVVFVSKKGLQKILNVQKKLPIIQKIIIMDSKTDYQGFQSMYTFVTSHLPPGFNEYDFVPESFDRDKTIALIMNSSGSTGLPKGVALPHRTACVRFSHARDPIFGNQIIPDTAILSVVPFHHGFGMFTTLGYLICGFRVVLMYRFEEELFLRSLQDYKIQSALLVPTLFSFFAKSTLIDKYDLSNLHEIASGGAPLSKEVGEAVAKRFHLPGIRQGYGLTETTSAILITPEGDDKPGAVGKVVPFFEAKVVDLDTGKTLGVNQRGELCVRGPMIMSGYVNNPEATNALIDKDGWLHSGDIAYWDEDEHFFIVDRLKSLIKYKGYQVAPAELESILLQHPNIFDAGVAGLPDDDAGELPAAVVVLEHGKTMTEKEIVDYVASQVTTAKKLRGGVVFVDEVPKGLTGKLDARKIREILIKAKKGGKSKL
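Purified P. pyralis luciferase (10nM final) with 10uM D-luciferin and 10uM ATP (Km levels) in 50mM Tris acetate pH 7.5, 10mM Mg acetate, 0.01% Tween-20, 0.05% BSA; qHTS 6-point titration, ~60 µM downward; luminescence read.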
Large screens that a line does not name were inactive. Calls follow the shape of the dose curve; as a rule, active = well fitted curve in the direction sought with a large enough effect; inconclusive = small, poorly fitted or top-dose-only effect, or another doubt; inactive = no such curve, though single readings can be large; an effect the other way counts as inactive or inconclusive.

CCN(CC)CCN1C(=O)C(=O)/C(=C(/O)c2ccc(S(=O)(=O)N3CCOCC3)cc2)C1c1ccc(Cl)cc1 (stereo not given)	none (no result: SMN2 splice enh)
O=C(NNC(=S)Nc1ccccc1)c1cc(-c2cccnc2)nc2ccccc12	FLuc counter 13µM
COc1ccc(C(=O)Nc2ccccc2C(=O)NC(Cc2ccc(O)cc2)C(=O)NNC(=O)c2ccc(C)cc2)cc1 (stereo not given)	ELG1 genotox inconclusive, ELG1 DNA repair 8.2µM, FLuc counter 9.5µM
CC(=O)c1cc2c(cc1NC(=O)CSc1nc3ccccc3[nH]1)OCO2	ELG1 DNA repair inconclusive (no result: SMN2 splice enh)
O=C(Nc1ccc2ccccc2c1)c1cnccn1	ELG1 genotox inconclusive, Rab9 prom act 1µM, NPC1 prom act 3.5µM, ELG1 DNA repair inconclusive, SMN2 splice enh 11µM, FLuc counter inconclusive
CCOc1cccc(C(=O)NC(=S)Nc2cccc(NC(=O)c3ccccc3Cl)c2)c1	ELG1 DNA repair 8.2µM, FLuc counter inconclusive
COc1ccc(S(=O)(=O)Nc2cccc(-c3ccc4nncn4n3)c2)cc1F	none
COc1ccc(/C=C/C(=O)OCC(=O)Nc2ccc(OC)c(S(=O)(=O)N3CCCCC3)c2)cc1	FLuc counter 6µM
Nc1ccnc(=O)[nH]1	none (no result: SMN2 splice enh)
CC(C)CN(C(=O)COC(=O)CNC(=O)c1sc2ccccc2c1Cl)C1CCS(=O)(=O)C1 (stereo not given)	FLuc counter 12µM (no result: SMN2 splice enh)
O=C(Nc1ccc(F)cc1F)c1cc(S(=O)(=O)N2CCCCC2)c[nH]1	none (no result: ELG1 genotox, Rab9 prom act, NPC1 prom act, ELG1 DNA repair, SMN2 splice enh)
CC(C)c1ccc(/C=C/c2[nH]c(=O)[nH]c(=O)c2[N+](=O)[O-])cc1	FLuc counter inconclusive (no result: SMN2 splice enh)
O=C(/C=C/c1ccccc1)OCc1cncs1	ELG1 genotox inconclusive, Rab9 prom act inconclusive, ELG1 DNA repair inconclusive, FLuc counter 27µM
COc1cc2nc(Nc3ccc(F)cc3)nc(N)c2cc1OC	ELG1 DNA repair inconclusive, FLuc counter inconclusive
CC1CCc2cc(F)ccc2N1C(=O)C12CCC(C)(C(=O)O1)C2(C)C (stereo not given)	ELG1 DNA repair inconclusive
COc1ccc2c(Cl)c(C(N)=O)sc2c1	FLuc counter 15µM
OC1CCCN(C(=S)Nc2ccc(SC(F)F)cc2)C1 (stereo not given)	ELG1 DNA repair inconclusive, SMN2 splice enh inconclusive, FLuc counter 11µM
O=C(Nc1ccc2c(c1)Cc1ccccc1-2)c1cccnc1	Rab9 prom act 3.2µM, NPC1 prom act inconclusive, ELG1 DNA repair inconclusive, FLuc counter 6.7µM (no result: SMN2 splice enh)
Fc1ccc(CSc2nnc(-c3ccncc3)o2)cc1	ELG1 DNA repair inconclusive
Nc1nc(-c2ccccc2)cn1/N=C/c1ccccc1	ELG1 genotox inconclusive, ELG1 DNA repair inconclusive, FLuc counter 15.1µM (no result: SMN2 splice enh)
O=C(Nc1ccc(CN2CCS(=O)(=O)CC2)cc1)c1ccc(C(F)(F)F)cc1	FLuc counter 16.9µM (no result: SMN2 splice enh)
CCCCCCCNC(=O)C1(CC2CC(c3ccc(Cl)cc3)=NO2)CCN(C(=O)CCCCCBr)CC1 (stereo not given)	ELG1 DNA repair inconclusive (no result: SMN2 splice enh)
COc1ccc(NS(=O)(=O)c2ccc(-c3cnc(C4CC4)o3)cc2)cc1Cl	none (no result: ELG1 genotox, Rab9 prom act, NPC1 prom act, ELG1 DNA repair, SMN2 splice enh)
COc1ccc(Cc2nc3ccc(C(=O)NCc4cc(C)no4)cc3o2)cc1OC	none (no result: SMN2 splice enh)
O=c1[nH]c(-c2ccccn2)nc2sc(-c3ccccc3)cc12	ELG1 genotox 7.3µM, Rab9 prom act inconclusive, NPC1 prom act 3.5µM, ELG1 DNA repair inconclusive, SMN2 splice enh 8.9µM, FLuc counter 2.1µM
CCc1cccc(NC(=O)c2oc3ccc4c(c3c2C)C(=O)CC(C)(C)O4)c1	FLuc counter 0.85µM (no result: ELG1 genotox, Rab9 prom act, NPC1 prom act, ELG1 DNA repair, SMN2 splice enh)
CCN1CCOC(=O)C1CC(=O)Nc1cccc(OC)c1 (stereo not given)	none (no result: ELG1 genotox, Rab9 prom act, NPC1 prom act, ELG1 DNA repair)
CC(Oc1ccc(F)cc1)C(=O)N1CCC(c2nc3ccccc3s2)CC1 (stereo not given)	none (no result: ELG1 genotox, Rab9 prom act, NPC1 prom act, ELG1 DNA repair, SMN2 splice enh)

Source: PubChem (National Center for Advancing Translational Sciences (NCATS))
